The campaign covered roughly 350,000 compounds. About 31,000 (8.9%) were called active. About 15% were inconclusive and are not listed. The list comes from a sample in which actives are over-represented; it also holds similar structures and randomly drawn compounds. Entries that show only a call come without a potency. Values without a mark were called inactive. Calls follow the shape of the dose curve; as a rule, active = well fitted inhibition curve with a large enough effect; inconclusive = small, poorly fitted or top-dose-only effect; inactive = no such curve, though single readings can be large or run the other way.
What follows are compounds tested against Histone-lysine N-methyltransferase EHMT2 (Homo sapiens) (UniProt Q96KQ7) (assay: qHTS Assay for Inhibitors of Histone Lysine Methyltransferase G9a). Conditions: G9a H3K9 monomethylation, AlphaScreen, 2 h; series mostly up to 59 µM.
Method in brief: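 Methyltransferase reactions run at room temperature for 2 h (20 nM enzyme, 500 nM biotin-H3K9 peptide, 20 uM SAM) after a 15 min compound preincubation; product detected by AlphaScreen beads and anti-H3K9me1 antibody.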
Also: nearly all actives have a fitted effect of over 75% in size.
Potency is read from the fitted curve at half-maximal effect.

Chain of Histone-lysine N-methyltransferase EHMT2 (Homo sapiens) (Q96KQ7 913-1193 limits assumed): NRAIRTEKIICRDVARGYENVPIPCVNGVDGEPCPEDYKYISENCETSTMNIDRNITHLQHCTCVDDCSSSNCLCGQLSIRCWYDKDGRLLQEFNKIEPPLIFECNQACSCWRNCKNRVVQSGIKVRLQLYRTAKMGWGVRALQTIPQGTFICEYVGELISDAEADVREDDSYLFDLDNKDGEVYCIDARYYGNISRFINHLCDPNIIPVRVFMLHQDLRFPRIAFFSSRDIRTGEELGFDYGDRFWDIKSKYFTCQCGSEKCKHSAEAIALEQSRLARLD

SMILES | Potency | activity, negative = inhibition
CCNC(=S)Nc1cccc(Cl)c1C | inactive | –
Cc1cccc(C2CC(=O)Oc3c2c(=O)n(C)c2ccccc32)c1 (stereo not drawn) | inactive | –
CC(C)CC(=O)NCC(c1ccc2c(c1)OCO2)N1CCN(c2ccc(F)cc2)CC1 (stereo not drawn) | inactive | –
COc1ccccc1OCCNC(=O)C(CCSC)NC(=O)COc1ccccc1 (stereo not drawn) | – | 9.08% [at 12.7 µM]
NS(=O)(=O)c1ccc(CCNc2nc(C(F)(F)F)nc3ccccc23)cc1 | 70.8 µM (active) | –
CNc1ccc(NC(C)=O)cc1[N+](=O)[O-] | inactive | –
COc1ccc(CCNC(=O)c2c3c(nc4ccccc24)C(=O)N(C2CCCCC2)C3)cc1OC | inactive | –
COc1cccc(Nc2nc3ccccc3c3nncn23)c1 | inactive | –
CCOc1ccc(NC(=O)C2CCN(S(=O)(=O)c3cc(-c4noc(C)n4)ccc3C)CC2)cc1 | inactive | –
COc1ccc2[nH]cc(CCN3C(=O)c4ccc(C(=O)O)cc4C3=O)c2c1 | – | 8.52% [at 102 µM]
CC(C(=O)N1CCN(c2ccccc2F)CC1)c1ccc([N+](=O)[O-])cc1 (stereo not drawn) | – | 13.1% [at 0.501 µM]
O=C(CSc1nc2ccccc2c(=O)n1CCCO)NC1CC1 | – | -11.2% [at 2.33 µM]
CC(=O)Nc1ccc(C(=O)Nc2nc(-c3cc(C)n(Cc4ccccc4)c3C)cs2)cc1 | inactive | –
CCN1CCC2(CC1)N=C(c1ccc(F)cc1)C(=S)N2C(=O)c1ccc(C)cc1 | 10 µM (active) | –
O=C1Nc2ccc([N+](=O)[O-])cc2C1=Nc1cccc(CO)c1 | inactive | –
COC(=O)c1ccc(CSc2ccc(S(=O)(=O)N3CCCCC3)cn2)cc1 | – | -3.87% [at 12.7 µM]
CC(=O)N1CCCc2cc(S(=O)(=O)N3CCC(C(=O)NCc4ccc(F)cc4)CC3)ccc21 | inactive | –
N#Cc1ccsc1NC(=O)CN1CCN(S(=O)(=O)c2cc(Cl)ccc2Cl)CC1 | 50.1 µM (active) | –
CC(=O)c1ccc(NC(=O)c2ccc(-n3cncn3)c([N+](=O)[O-])c2)cc1 | inactive | –
CCOC(=O)C1CN(S(=O)(=O)c2ccc(OC)cc2)c2cc(Cl)ccc2O1 (stereo not drawn) | – | 34.7% [at 102 µM]
CCc1nc(C)cn1S(=O)(=O)c1cc(OC)c(C)cc1C | 44.7 µM (active) | –
CCCn1c(=O)c2[nH]c(C3CCCC3)nc2n(CCC)c1=O | inactive | –
CCOC(=O)c1cc(-c2ccc(OC)c(S(=O)(=O)Nc3ccc(OC)cc3OC)c2)on1 | inactive | –
O=C1c2ccccc2-c2ncnc3c(N4CCOCC4)cc(N4CCOCC4)c1c23 | 50.1 µM (active) | –

SMILES | Potency | activity, negative = inhibition
O=C(NCc1ccco1)C(=O)c1cn(CC(=O)N2CCCCCC2)c2ccccc12 | 50.1 µM (active) | –
CCN(c1ncnc2c1cnn2-c1ccc(C)cc1)C1CCCCC1 | inactive | –
O=C1c2ccccc2NC(c2ccc(-c3cccc(Cl)c3)o2)N1O (stereo not drawn) | – | 25.2% [at 12.7 µM]
Cc1cc(=O)oc2c(C)c(OC(C)C(=O)NC3CCN(Cc4ccccc4)CC3)ccc12 (stereo not drawn) | – | -0.627% [at 102 µM]
Cc1nc(N2CCOCC2)c2c(C(=O)NCc3cccc(Cl)c3)c(C)oc2n1 | inactive | –
COC(=O)c1cnc(N2CCN(c3ccccc3OC)CC2)c2ccccc12 | inactive | –
OCC(CO)NC1C[C@](O)(CO)[C@@H](O)[C@H](O)[C@H]1O (stereo partly drawn) | inactive | –
CC(=O)Nc1ccc(NC(=O)CSc2nnc3c4cc(Br)ccc4n(C)c3n2)cc1 | inactive | –
N#Cc1nc(/C=C/c2ccc(F)cc2)oc1NC1CCCCC1 | inactive | –
O=C(NCCN1CCOCC1)c1cccc(S(=O)(=O)Nc2ccc(F)cc2)c1 | – | 8.8% [at 12.7 µM]
Cc1c(Cl)cnc(NC(=O)COC(=O)c2ccc(S(=O)(=O)NCc3ccco3)cc2)c1Cl | 44.7 µM (active) | –
Cc1ccc(C(C)(C)C)c(OCCCCN2CCCC2)c1 | 8.91 µM (active) | –
COc1ccccc1-c1oc2ccccc2c1C#CCCCCO | – | 7.94% [at 0.501 µM]
O=C(CCc1nc(CN2CCN(S(=O)(=O)c3ccc(F)cc3)CC2)no1)N1CCCCC1 | inactive | –
CCN(c1ccc(NC(=O)COC(=O)CCc2nc3ccccc3n2-c2ccccc2)cc1)C(C)C | 15.8 µM (active) | –
COc1ccc(-c2noc(C(C)NS(=O)(=O)c3ccc(NC(C)=O)cc3)n2)cc1 (stereo not drawn) | inactive | –
O=C(NC1CCCCCCC1)c1cccs1 | inactive | –
COc1ccc2c(c1)c(=O)c(C(=O)c1ccccc1)cn2CC(=O)Nc1ccc2c(c1)OCCO2 | inactive | –
COc1ccc(N2CCN(C(=S)Nc3ccc(S(N)(=O)=O)cc3)CC2)cc1 | 8.91 µM (active) | –
COc1ccc(-c2c(-c3ccc(OC)cc3O)nc(C)nc2C(F)(F)F)cc1 | inactive | –
COc1cccc(CNC(=O)c2ccc3c(Cl)c4c(nc3c2)CCCC4)c1 | inactive | –
CCc1ccc(S(=O)(=O)Nc2cc3c(cc2N2CCCCC2)n(C)c(=O)c(=O)n3C)cc1 | 44.7 µM (active) | –
OCC[C@H]1C[C@@H](O)[C@H](O)[C@@]2(OCCc3ccccc32)O1 | – | -2.06% [at 2.33 µM]
CC(C)Oc1ccc(S(=O)(=O)N2CCOCC2)cc1NC(=O)C1CCCC1 | inactive | –

SMILES | Potency | activity, negative = inhibition
COc1ccc(NC(=O)CN2CCCN(Cc3ccccc3)S2(=O)=O)cc1 | inactive | –
Cc1c(NC(=O)/C=C/C(=O)O)cccc1[N+](=O)[O-] | 39.8 µM (active) | –
COc1ccc(C/C(C)=N/NC(=O)c2ccncc2)cc1 | inactive | –
Cc1ccc(C)n1C(Cc1ccccc1)C(=O)O (stereo not drawn) | 35.5 µM (active) | –
Cc1ccc(NC(=O)c2oc3ccc(S(=O)(=O)N4CCCCC4)cc3c2C)cc1Cl | inactive | –
CCOc1ccc(C(=O)CCN2CCOCC2)cc1 | 39.8 µM (active) | –
COc1ccc(OC)c(NC(=O)C2CCN(S(=O)(=O)c3ccc(C)cc3)CC2)c1 | inactive | –
CCN(CC(=O)Nc1ccccc1C(F)(F)F)C(=O)CSCc1c(C)noc1C | – | 9.18% [at 0.501 µM]
COc1ccc(CNC(=O)C2CC(c3ccc(C(F)(F)F)cc3)=NO2)cc1 (stereo not drawn) | inactive | –
COC(=O)CSc1nnc(NC(=O)CCc2ccccc2)s1 | inactive | –
O=C(NCC(=O)N1CCCC(C(F)(F)F)C1)c1ccccc1F (stereo not drawn) | inactive | –
Cc1ccc(Nc2c(-c3ccc(C)s3)nc3ccccn23)cc1 | inactive | –
O=C(O)c1ccccc1-c1ccccc1C(=O)Nc1ccccc1Br | inactive | –
COc1cccc(/C=C2\Sc3ccc(C(=O)NCC4CCCO4)cc3N(C)C2=O)c1 (stereo not drawn) | inactive | –
O=C(COC(=O)c1cc(=O)[nH]c2ccccc12)NCc1cccc(Cl)c1 | – | 1.96% [at 12.7 µM]
CN(C)CCCn1c(-c2ccc(Cl)cc2)csc1=Nc1ccccc1 | 12.6 µM (active) | –
Cc1cccc(C)c1OCC(O)CN1CCCCC1 (stereo not drawn) | inactive | –
Cc1ccc(-n2c(SCC(=O)N3c4ccccc4Sc4ccccc43)nnc2-c2ccncc2)cc1 | inactive | –
CCN(CC)S(=O)(=O)c1ccc2c(c1)c(=O)c(C(=O)N1CCN(c3cccc(Cl)c3)CC1)cn2C | inactive | –
Cc1ccc2nc3c(cc(C(=O)NC4CCCCC4)c(=N)n3C(C)C)c(=O)n2c1 | inactive | –
COc1cc2ccccc2cc1C(=O)Nc1ccccc1C | inactive | –
CC(=O)CC[C@@H](C)O[C@@H]1OC(C)[C@H](O)CC1O (stereo partly drawn) | – | 14.8% [at 2.33 µM]
Cc1cc(N2C(=O)C(O)=C(C(=O)c3ccc(C)o3)C2c2ccc(OCc3ccccc3)cc2)no1 (stereo not drawn) | 31.6 µM (active) | –
CCc1ccc(Oc2coc3cc(O)ccc3c2=O)cc1 | inactive | –

SMILES | Potency | activity, negative = inhibition
COc1ccc(N2CCN(C(=O)c3cccs3)CC2)cc1 | 50.1 µM (active) | –
O=C(Nc1ccccc1)OCc1cc(-c2ccc(Cl)cc2)on1 | inactive | –
Cc1cccn2c(=O)c(C=O)c(Nc3ccc(S(N)(=O)=O)cc3)nc12 | inactive | –
CCOC(=O)N1CCC(NC(=O)c2cnn(-c3cccc(C)c3)c2C2CCN(C(=O)OC(C)(C)C)CC2)CC1 | inactive | –
O=C(CSc1nc2ccc(Nc3nc(N4CCOCC4)nc(N4CCOCC4)n3)cc2s1)NCc1ccco1 | inactive | –
O=c1ccc(S(=O)(=O)N2CCCC2)cn1Cc1nc(-c2ccccc2)no1 | – | -6.5% [at 2.33 µM]
Cn1ccc2cc(S(=O)(=O)N3CCCC(C(=O)NCc4ccccc4F)C3)ccc21 (stereo not drawn) | inactive | –
O=C(CN1CCSCC1)N/N=C/c1ccc(F)cc1 | 8.91 µM (active) | –
N#CC(C(=O)c1ccc(S(=O)(=O)N2CCCCCC2)cc1)c1nc2ccccc2[nH]1 (stereo not drawn) | inactive | –
COCCN1C(=O)N[C@@H](c2ccccc2)C(C(=O)OC)=C1C | inactive | –
CCc1ccc(C(CNc2nc(C(F)(F)F)nc3ccccc23)N(C)C)cc1 (stereo not drawn) | inactive | –
CSc1ncc(Cl)c(C(=O)Nc2ccc(S(=O)(=O)N3CCCC(C)C3)cc2)n1 (stereo not drawn) | inactive | –
CCSc1nnc(NC(=O)c2cc(=O)c3cc(C)c(C)cc3o2)s1 | inactive | –
CCOc1cc(/C=C/c2nc3ccccc3c(=O)[nH]2)cc(Br)c1OC | 50.1 µM (active) | –
CCNC(=S)NNC(=O)C1CCN(Cc2ccccc2)CC1 | inactive | –
COc1ccc(CCC(=O)NCCc2csc(-c3ccc(Cl)cc3)n2)cc1 | inactive | –
CCOc1cc(C(=O)NCCc2csc3nc(-c4ccc(C)cc4)nn23)cc(OCC)c1OCC | inactive | –
CC1CCCCC12NC(=O)N(CC(=O)Nc1ccc(S(=O)(=O)Nc3ncccn3)cc1)C2=O (stereo not drawn) | – | -10.5% [at 12.7 µM]
Cc1ccc(-c2nn(-c3ccccc3)cc2C(=O)NCCCN2CCCC2=O)cc1 | inactive | –
Cc1c(C(=O)NNC(=O)c2ccncc2)oc2ccccc12 | – | 1.49% [at 12.7 µM]
Brc1ccc(C2=NCCC(c3ccccc3)O2)cc1 (stereo not drawn) | inactive | –

Reference: PubChem BioAssay AID504332 (National Center for Advancing Translational Sciences (NCATS), 2011)
